Measurements published in PubChem BioAssay (NCATS).
Activity calls are given as the source filed them. The rule behind the calls is not given here.

Test: qHTS assay for small molecule activators of the human pregnane X receptor (PXR) signaling pathway (AID 720659)
Settings: DPX-2 HepG2 CYP3A4-luciferase, 24 h; series mostly up to 92.3 µM
With CCCCCCC=O the outcome was “inactive”.
For CCC(C)(C)OC, the outcome was “inactive”.
In the case of CCCCOCCOCCOCCCC, the outcome is reported as “inactive”.
For c1ccc(Nc2ccccc2)cc1, the outcome was “inactive”.
With COC(=O)CS the outcome was “inactive”.
With Cc1ccco1 the outcome was “inactive”.
With CCCCCCCN the outcome was “inactive”.
In the case of ClCCl, the outcome is reported as “inactive”.
For CCCCC(=O)N(C)C, the outcome was “inactive”.
For CCNS(=O)(=O)c1ccc(C)cc1, the outcome was “inactive”.
For Cc1ccc(Br)cc1, the outcome was “inactive”.
With C=C(C)OC(C)=O the outcome was “inactive”.
In the case of CCCC(Cl)CCCC(Cl)CCC(Cl)CCC(Cl)CCC(Cl)CCCC(Cl)CCC (stereo not given), the outcome is reported as “inactive”.
In the case of OC(CCl)CCl, the outcome is reported as “inactive”.
In the case of CCC=O, the outcome is reported as “inactive”.
With CCCCN(CCO)CCCC the outcome was “inactive”.
With CCCCC(C=O)CC (stereo not given) the outcome was “inactive”.
With Nc1ccccc1S(=O)(=O)O the outcome was “inactive”.
With O=C1C=CCCC1 the outcome was “inactive”.
In the case of CCOCCOCC, the outcome is reported as “inactive”.
With Cc1ccc(C#N)cc1 the outcome was “inactive”.
For O=C(Cl)c1c(Cl)cccc1Cl, the outcome was “inactive”.
For Cc1ccc(C)o1, the outcome was “inactive”.
With C=CC(=O)OCCCC the outcome was “inactive”.
For CC(C)C(C)C, the outcome was “inactive”.
With CCCCC(CC)COCC1CO1 (stereo not given) the outcome was “inactive”.
In the case of C=C(C)C(N)=O, the outcome is reported as “inactive”.
In the case of CC(=O)Nc1ccc(C)cc1, the outcome is reported as “inactive”.
With CCCC(C)CO (stereo not given) the outcome was “inactive”.
For O=[N+]([O-])c1ccc(Cl)cc1Cl, the outcome was “inactive”.
With Cc1ccccc1C(=O)O the outcome was “inactive”.
In the case of Cc1ccc2ncccc2c1, the outcome is reported as “inactive”.
For C=C(C)C(=O)OC, the outcome was “inactive”.
For COc1ccc(N)c(C)c1, the outcome was “inactive”.
For Cc1c(N)cccc1[N+](=O)[O-], the outcome was “inactive”.
For O=Cc1ccccc1Cl, the outcome was “inactive”.
In the case of O=C(O)c1cccc(Cl)c1Cl, the outcome is reported as “inactive”.
With O=[N+]([O-])c1c(Cl)cc(Cl)cc1Cl the outcome was “inactive”.
In the case of C(=C/c1ccccc1)/c1ccccc1, the outcome is reported as “inactive”.
With Cc1ccc(Cl)cc1N the outcome was “inactive”.
